Compound activity deposited in PubChem by several laboratories.
VCAM1 TNFa inh – reduces TNF alpha induced VCAM1 expression in HUVEC; HUVEC TNFa-induced VCAM-1 immunofluorescence, high-content imaging; inhibition, % at 2 µM; 95,000 tested, 0.48% active;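 active = inhibition above the batch mean plus 3 SD, with images confirmed as a hit by eye, cut at about 37% in these data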;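 note: 0% = TNF-stimulated DMSO wells and 100% = unstimulated control wells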
E-sel TNF inh – blocks E-selectin expression induced by TNF alpha. HUVEC TNFa-induced E-selectin immunofluorescence, high content. inhibition, % at 2 µM. 120,000 tested, 0.71% active. AID 1246;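 active = inhibition above the batch mean plus 3 SD, and confirmed as a hit on visual image review, cut at about 43% in these data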;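 note: 0% = TNF-stimulated DMSO wells and 100% = unstimulated control wells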
HUVEC tox TNFa – HUVEC cytotoxicity counter-screen, TNF alpha stimulated. HUVEC TNFalpha-stimulated, Hoechst cell count, imaging. cell count reduction, % at 2 µM. 93,000 tested, 0.17% active;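 active = cell count reduction exceeding the screen mean by over 5 SD, scaled to untreated wells per plate, cut at about 78% in these data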;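 note: cells counted after 24 h of TNF alpha exposure following the 1 h pretreatment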
PLAP act – activates human placental alkaline phosphatase. 96,000 tested, 1.2% active. activation fold at 20 µM. AID 696. purified PLAP enzyme, luminescent substrate read-out; stronger effect = higher value. P05187; in the data active = activation fold above about 2
Target sequence (P05187 whole entry, looked up): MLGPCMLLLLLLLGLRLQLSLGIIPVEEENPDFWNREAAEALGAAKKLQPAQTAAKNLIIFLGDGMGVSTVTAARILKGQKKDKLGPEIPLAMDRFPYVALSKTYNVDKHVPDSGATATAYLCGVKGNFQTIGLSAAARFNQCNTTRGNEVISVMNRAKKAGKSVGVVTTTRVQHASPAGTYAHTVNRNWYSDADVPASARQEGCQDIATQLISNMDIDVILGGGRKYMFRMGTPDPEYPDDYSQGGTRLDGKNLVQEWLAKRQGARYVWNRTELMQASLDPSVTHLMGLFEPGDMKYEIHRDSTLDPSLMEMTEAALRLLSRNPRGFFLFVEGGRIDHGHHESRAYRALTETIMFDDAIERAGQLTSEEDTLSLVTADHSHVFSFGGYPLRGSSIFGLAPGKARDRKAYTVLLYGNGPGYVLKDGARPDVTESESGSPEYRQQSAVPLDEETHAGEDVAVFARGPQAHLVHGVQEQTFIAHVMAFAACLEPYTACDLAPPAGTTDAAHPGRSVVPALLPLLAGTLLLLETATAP
cytoskel mod – alters cytoskeleton assembly in HUVEC cells. HUVEC TNFa F-actin phalloidin imaging, high content. inhibition, % at 2 µM. 91,000 tested, 0.18% active. AID 836;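 active = inhibition above the batch mean plus 3 SD and confirmed as a hit by visual image inspection, cut at about 30% in these data, passing the limit was not always enough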
* = called active by the depositor; ? = inconclusive; / = not tested or not shown. This is a sample that favours compounds with a hit; in the whole collection about 2% have one here.

SMILES	VCAM1 TNFa inh	E-sel TNF inh	HUVEC tox TNFa	PLAP act	cytoskel mod
CCOC(=O)c1[nH]nc(-c2cc(CC)c(O)cc2O)c1-c1cscn1	22.8	-25.9	-0.4	2.1*	1.7
Cc1cccc(C(=O)NNC(=O)Nc2ccccc2)c1	/	64.5*	/	/	/
Cc1[nH]n(-c2ccccc2)c(=O)c1Sc1ccc(Cl)cc1	2.5	-15.2	-0.7	1	-14.3
COc1cc(C(=O)NNC(=O)NC2CCCCC2)cc(OC)c1OC	0.1	2.5	-0.9	0.9	-0.3
Cc1ccccc1OCCCC(=O)Nc1ccc(N2CCOCC2)cc1	/	75.5*	/	1.1	/
CCCCCCNC(=O)C(C(=O)OCC)C1CCCCC1 (centres undefined)	12.8	/	-8.3	1	-16.6
CN(CC(=O)Nc1ccc(Cl)cc1)CC(=O)Nc1cc(Cl)ccc1C#N	/	/	/	2.5*	/
CCOc1cc(CNCCc2ccc(S(N)(=O)=O)cc2)ccc1OCC(=O)NC1CCCCC1	-18.4	14.9	-61.3	1.9	17.3
COc1ccc(N2CCN(C(=O)CCCn3c(=O)[nH]c4cc(Cl)ccc4c3=O)CC2)cc1	0.1	-1.4	-30.2	2*	2.4
CC(C)[C@H](NC(N)=O)C(=O)Nc1cccc([N+](=O)[O-])c1	/	-16.4	/	/	/
CCOc1ccccc1C(=O)N1CCN(c2ccc(C(F)(F)F)cn2)CC1	/	3.1	/	/	/
S=c1[nH]nc(-c2cccc(Cl)c2)n1CCN1CCCCC1	/	6.6	/	/	/
Cc1ccc(-n2cc(CN(C)Cc3ncc[nH]3)c(-c3cccc(C)c3)n2)cc1	/	-6.5	/	/	/
CC(=O)c1ccc(NC(=O)Oc2ccccc2)cc1	14.7	/	8.5	0.8	-11.1
COc1ccc(C(=O)c2c(C(F)(F)F)oc3c2C(=O)c2ccccc2C3=O)cc1	93.8*	-4.7	29.9	1.2	-33.5
CCCOC(=O)c1ccc(NC(=O)Oc2ccccc2)cc1	?	-3.6	100.0*	1.1	-21.6
CC(C)[C@H](NC(=O)NCCc1ccc(F)cc1)C(=O)O	1.4	-19.8	-8.0	0.9	5.6
CCc1cc(C(=O)NNC(=S)Nc2cccc(C)c2)cs1	4.0	-1.1	9.9	/	-14.8
COc1ccc(C2(O)CCN(CC(=O)Nc3nccs3)CC2)c(OC)c1	13.5	5.8	-18.8	2.4*	-22.0
Cc1ccccc1C(=O)N/N=C/c1ccc([N+](=O)[O-])s1	-20.4	-8.4	0.4	1.4	16.2
CCCn1cnc2c(sc3nc4c(cc32)CSC(C)(C)C4)c1=O	19.5	-4.7	85.9*	1	-12.9
CCN1CCCC1CNC1=NCCCCC1 (centres undefined)	4.2	71.0*	-8.4	1	13.8
CN1CCN(S(=O)(=O)c2cccc(S(=O)(=O)c3ccc(Cl)cc3)c2)CC1	8.1	-2.1	-17.2	1.5	13.2
O=C(COc1ccc(/C=N/NC(=O)c2ccccc2)cc1)Nc1ccc([N+](=O)[O-])cc1	-1.7	5.2	-13.0	1.1	16.2
O=C(c1ccc(N2CCCCC2)c([N+](=O)[O-])c1)N(c1ccccn1)c1ccccn1	/	-4.4	/	/	/
SMILES	VCAM1 TNFa inh	E-sel TNF inh	HUVEC tox TNFa	PLAP act	cytoskel mod
Cc1nnc(SCc2cc(=O)[nH]c(=S)[nH]2)s1	/	-11.3	/	/	/
Cc1csc(NC(=O)c2nn(C)c(C)c2[N+](=O)[O-])n1	/	6.4	/	/	/
Cc1ccc(S(=O)(=O)N/N=C/c2ccc(OS(=O)(=O)c3ccc(C)c([N+](=O)[O-])c3)cc2)cc1	13.4	11.0	-6.9	1.3	-12.5
Oc1ccc(CN2CCCCC2)c2cccnc12	/	9.5	/	/	/
O=c1cc(CO)oc(CN2CCN(c3cccc(C(F)(F)F)c3)CC2)c1O	0.4	-0.8	-27.3	2.2*	-5.8
C=C(C)CNC(=S)NNC(=O)c1cc(C)oc1C	/	3.0	/	/	/
CCOc1ccc(NC(=O)CNC(=O)c2cn(-c3ccccc3OC)c(=O)c3ccccc23)cc1	9.4	/	-17.3	2*	9.9
O=C(NNc1nc(N2CCOCC2)nc(N2CCOCC2)n1)Nc1ccc(Cl)cc1	/	4.5	/	/	/
O=C1CCCc2c1[nH]c1ccc(Cl)cc21	75.9*	-0.1	39.4	/	-35.6
Cc1nc(CSc2nc3[nH]ncc3c(=O)n2-c2ccccc2)cs1	22.4	-45.4	-5.0	2.3*	15.8
NCCN1CCN(CCN)CC1	94.4*	5.1	2.6	1	3.8
COc1ccc(Cc2nnc(SCC(=O)NC3CCCC3)o2)cc1	15.7	54.3*	-26.9	/	4.0
CC1(C)Cc2nc3sc4c(=O)n(Cc5ccccc5)cnc4c3cc2CS1	/	9.3	/	/	/
CC(C)OC(=O)c1ccc(NC(=O)CSc2nc3ncccc3[nH]2)cc1	/	-1.1	/	/	/
Cc1cc2nc(C)n(CCCNC(=O)Nc3cccc4ccccc34)c2cc1C	-14.6	11.1	-10.2	/	-11.7
O=C(Cn1c(C(F)(F)F)nc2ccccc21)N=Nc1c(O)[nH]c2ccc(Br)cc12	/	1.6	/	/	/
OCCN1CCOCCN(CCO)CCN(CCO)CC1	10.1	/	-15.2	1.7	-10.6
COCc1cc(=O)[nH]c(Nc2nc(C)c3ccccc3n2)n1	29.5	8.1	-10.6	/	2.1
COc1ccc(/C=N/N2C(=O)C3C4C=CC(CC4)C3C2=O)c(OC)c1 (centres undefined)	/	-46.0	/	/	/
CCCNC(=O)NC(=O)CSc1ccc2c(c1)OCCO2	-6.6	-6.1	-21.0	1	11.5
CC12CCC3(CO)COC(c4ccccc4O1)C2C3 (centres undefined)	/	55.2*	/	1.2	/
Oc1ccc(CN2CCc3ccccc3C2)c2cccnc12	3.5	-13.9	-21.1	2.1*	17.8
O=C(Nc1ccnc(-c2cccnc2)n1)c1cccs1	/	-63.4	/	/	/
Cc1nnc2n(C3CCCCC3)c(=O)c3c4c(sc3n12)COC(C)(C)C4	64.8	/	93.8*	1.2	4.6
Cc1cc(=O)[nH]c(SCC(=O)NCc2ccco2)n1	10.5	100.0*	19.2	/	31.3
SMILES	VCAM1 TNFa inh	E-sel TNF inh	HUVEC tox TNFa	PLAP act	cytoskel mod
COc1ccc(-n2nnnc2S(=O)(=O)CC(=O)N2CCCCC2)cc1	?	81.7*	-17.5	0.8	6.3
CCOc1ccc(NC(=O)CNC(=O)c2ccc(OC)c(OC)c2)cc1	-9.3	-4.3	-25.4	0.9	4.5
CC(C)Oc1ccc(/C=N/NC(=O)C(CSCc2ccccc2)NC(=O)c2ccc([N+](=O)[O-])cc2)cc1 (centres undefined)	15.7	95.6*	-35.5	/	-9.0
COC(=O)C1=CN(CCCN2CCCC2=O)C=C(C(=O)OC)C1c1ccccc1C(F)(F)F	-11.1	19.9	-6.2	2.1*	-10.8
COCc1ccc2oc(C(=O)O)cc2c1	3.0	/	-29.3	1	37.5
COc1ccc(OC)c(C(=O)CSc2nnc(Cc3cccs3)n2CCc2ccccc2)c1	7.9	17.1	10.1	1.4	6.7
COc1cccc(C(=O)Nc2sc3c(c2C#N)CCN(C(C)=O)C3)c1	/	18.4	/	/	/
CCCN1CCc2[nH]c(=S)[nH]c(=O)c2C1	/	67.9*	/	/	/
Cc1cc(-c2ccco2)n(CC(=O)NCc2ccco2)n1	2.7	75.7*	-19.0	1	1.6
CCOc1nc(-c2ccc(Cl)cc2)nc2ccccc12	/	-1.1	/	/	/
C=CCn1c(SCc2c(C)noc2C)nc2ccccc2c1=O	59.8*	3.1	36.0	1.6	12.6
